# Measurements from PubChem BioAssay AID1508600 (Functional Genomics Laboratory (NCATS/FGL), 2020).
# In all, about 53,000 sequences went through this assay and about 3,700 (7%) were called active. This excerpt belongs to a sample that is enriched for actives. A number with no mark means an inactive call.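 How the source made its calls: active means gene knockdowns whose robust z-score for IL-1 alpha signal is at least 2 or at most -2, so actives lie on both sides; inactive means the rest.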
# Assay: Components of the Cytosolic LPS Sensing Pathway: Gene Identification via Genome-wide siRNA Screen;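 further: robust z of the log signal after scaling to non-targeting control siRNA wells of the plate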
# Conditions: RAW264.7 macrophages, IL-1a HTRF, actives lie on both sides, screened at 100 nM (by protocol), cells primed 5 h with Pam3CSK4 first
# How it was run: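 Read-out: IL-1a HTRF on supernatant, divided by plate negative-control median ×100, log-transformed and converted to robust z-score. Cells were RAW264.7 given 100 nM siRNA, Pam3CSK4-primed 5 hours, then LipidA-transfected 24 hour.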
row,Sequence,z-score
1,GCUUACCAGAUUGUAUGUATT against Mrgpra1,0.533
2,GGACUAGUGUGAAAAAGGATT against Nsd1,-2.87 (active)
3,GGGUUCUUUUAGGUUGUCATT against Ccdc85a,-0.123
4,GGCCGUUCAUUUCCUCAUCTT against Galr2,-0.359
5,CCUAGGUUUGAAGACUCCCTT against Asphd2,-2.03 (active)
6,GCAGCCAAAUUCAUCCUCATT against Tspan33,-0.552
7,GGUGUAACUCCUUCAUUGATT against Ripor2,-3.12 (active)
8,GGGUUUAGAGACCCUGAGATT against Klc2,-2.09 (active)
9,GGGCUUUCUUGGUUUUAUCTT against Depp1,-0.377
10,GGCCCAUUACUUGUUGACUTT against Fanci,0.378
11,CCUUAGAUAUCUACUGUAATT against Trim2,1.37
12,GGCAGAAUAUGAGUUUGAUTT against Camk1d,-0.161
13,GGAAGAAGCAAAGAACUAUTT against Spg20,0.552
14,GGUUUUGGACCAGAUGAGCTT against Abi3,0.0276
15,GGGUAACAGUGGUGAACCUTT against Col1a1,2.08 (active)
16,GGAACAGCAGUUUUUGUUUTT against Rnf44,0.097
17,GGUGAACAGUUGAUUUCAUTT against Smim10l2a,1.48
18,GGAGGGUACUCACAGGAAATT against Olfr411,-2.05 (active)
19,GGAGGUCCCUUCUUCAGCUTT against Zfp410,-1.19
20,GGUUCAGUUUGCCAAAGACTT against Elfn1,1.45
21,CCUAGUCCUGAUUUAUCAGTT against Ddx39b,-2.02 (active)
22,GGACAUCUUUUCAAACGUGTT against Acap1,-1.09
23,GGGUAAGAGUUACAGAAUATT against Serpinb8,-0.0947

row,Sequence,z-score
1,GCUAGGAUUUCAGCAUAUATT against Adra1a,0.29
2,GACCAGAAAUUUAAGUGCUTT against Dnajc30,1.5
3,GCACUUCAAUCCAGUGUCUTT against Pdgfd,-1.27
4,CGAACAUUCCUUCCAUAACTT against Kcnd3,0.609
5,GGCAAGAGUGAAUUUAAGATT against Nt5e,-0.292
6,GUACACCACAAUCCUCACCTT against Olfr677,-0.0852
7,GGCCAAACAAGACCCAUCUTT against Ppil2,-0.621
8,GGUUAGUCGACAGAAACAATT against Poteg,-1.11
9,GGAAGGAGGGUAUGUGGUUTT against Lgals9,-0.346
10,GGUGUUUUCUGUGCUGUGATT against Klhdc3,-1.55
11,GGACAGACUGAAUGAGCAGTT against Faf2,2.24 (active)
12,CCAUUCCAUGUCGAUGUCUTT against Prm2,-2.08 (active)
13,GGCUGUGCAUUAUAUCCUUTT against Lhfpl1,1.2
14,GGUUCUGGAAGAAGAAAAGTT against Irgq,1.31
15,GCAUUCAUACAUGUAACAGTT against Wdr70,0.336
16,GGUGACUGUCCUGAACUAUTT against Prr5l,1.7
17,CCAAGCUUACACUAGUGUUTT against Cdk6,-0.429
18,GUGUGCUUGAUGGAGACCATT against Riiad1,2.25 (active)
19,GGGAGCAAAUUAGAGAAAUTT against Gsk3b,0.884
20,CCCUGUAACCAAUAAGAAGTT against Snrpa1,-0.401
21,CCGGAAGCUAUUGACCAUUTT against Tmem11,3.21 (active)
22,GUGCAAACGGCAAACAUUCTT against 1700001G17Rik,1.89
23,GACUUCGGACAAAUGGUGCTT against Lce1f,2.27 (active)

row,Sequence,z-score
1,GGAACUGAUGAUGGACCAGTT against Slc4a1,3.39 (active)
2,GGAAGUCUUAGAAGUAGCCTT against Diaph3,0.691
3,GGAAGUUACUGUGAGAUAATT against Mtbp,0.265
4,GGUAUGGAUGCUUGAGAAATT against Ccdc77,-1.15
5,GGAGGAAGAACUGUCUUUGTT against Wasf1,0.221
6,CGAUGGAAGCACUUAUUUATT against Lep,0.984
7,CGGAAGAAUAAAAACCGGCTT against Meaf6,0.601
8,GUUAGAUGCCCUCAAGUUCTT against Trappc6a,-0.857
9,CCAGCACGCUGAAGUCUGATT against Adam19,1.21
10,GGCUCUGGCCAUAUUUUGGTT against Olfr549,-1.44
11,GCCGCACGUUUUUGAGUUGTT against Islr2,-0.554
12,GGCCCUGUUAGUGCUAUACTT against Amh,-1.15
13,CCUACAAGCAGAGUACAAUTT against Myo10,1.06
14,GGAUGAAGAACUGAAAUCUTT against Unc13b,0.167
15,GCACAUAGUGUAUCUAUACTT against Cd86,-1.24
16,CCUAGAUUCUGAAUUCGAATT against Pdzd8,-1.09
17,GGUCAAGAGGAGGGUACCUTT against Foxred2,0.313
18,GGAGACAGCAUUCAUUUAUTT against Wnt16,0.94
19,GGGUUGAAUAUGUAGCUUGTT against Dsg1a,0.697
20,GGAGAAGACCAUAAAGAAGTT against Flywch1,-0.554
21,CCUGUGGAUUACGGCCUCATT against Ube3b,-0.282
22,GCCUAAGGGAGACUCUUUGTT against Ano7,-2.02 (active)
23,GCAACCAUUCUGGUAUUACTT against Zfp108,0.904
